In PubChem BioAssay (Tox21):
Several values for one entry are separate records, joined by “and”; a condition that tells them apart may be missing. Equal entries are not always repeated. Records with an inconclusive call do not appear. Where a call stands in place of a potency, no number is given. A structure can be active in one record and inactive in another. Activity calls are given as the source filed them. Unless noted, the call rests on the fitted dose curve; in most records, active means well fitted curve in the direction sought with a large enough effect in the repeat runs; inconclusive means weak or mixed curves; inactive means no such curve, though single readings can be large; an effect the other way counts as inactive or inconclusive.

Assays:
[1] = qHTS assay to identify aromatase inhibitors - cell viability counter screen (AID 743084);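 further: cells stimulated with testosterone during compound exposure; nearly all actives have a fitted effect of over 55% in size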; further: potency means the concentration at half of the fitted maximal effect
[2] = target: Aryl hydrocarbon receptor (Homo sapiens) (UniProt P35869); test: qHTS assay to identify small molecule that activate the aryl hydrocarbon receptor (AhR) signaling pathway (AID 743085);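 further: HG2L7.5c1 human HepG2 liver cells with stably integrated DRE-driven firefly reporter; series mostly up to about 70 µM; nearly all actives have a fitted effect of over 15% in size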
Method in brief: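 Measured in HG2L7.5c1 cells: CellTiter-Fluor signal (30 min incubation, 37C) for viability, then luciferase luminescence (30 min, room temperature). Compound contact time was 24 h at 37C, following a 5 h pre-incubation.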

[3] = qHTS assay to identify small molecule that activate the aryl hydrocarbon receptor (AhR) signaling pathway - cell viability counter screen (AID 743086);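 further: HepG2 liver cells carrying the AhR DRE luciferase reporter; series mostly up to about 70 µM; nearly all actives have a fitted effect of over 45% in size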
Method in brief: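 Cytotoxicity counter screen: CellTiter-Fluor signal (30 min, 37 C) in 4000 HepG2 cells/well carrying the DRE-luciferase reporter, following 24 h compound exposure at 37 C.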

[4] = target: Peroxisome proliferator-activated receptor gamma (Homo sapiens) (UniProt P37231); test: qHTS assay to identify small molecule agonists of the peroxisome proliferator-activated receptor gamma (PPARg) signaling pathway (AID 743094; active means well fitted activation curve with a large enough effect in the signal ratio in the repeat runs, not every such curve was filed as active; the % refers to the signal ratio)
Method in brief: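 Agonism was assessed in a beta-lactamase reporter system, HEK293H cells with a stably integrated UAS-bla construct under PPARg control; the 17 h treatment at 37C preceded a 1 h room-temperature FRET substrate read.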

[5] = target: Peroxisome proliferator-activated receptor gamma (Homo sapiens) (UniProt P37231); test: qHTS assay to identify small molecule antagonists of the peroxisome proliferator-activated receptor gamma (PPARg) signaling pathway (AID 743191; calls by dose curve; further: series mostly up to about 63 µM; nearly all actives have a fitted effect of over 30% in size)
Method in brief: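 Beta-lactamase reporter under UAS control in HEK293H PPARg-bla cells; compound treatment 17 h at 37C. Read-out: fluorescence intensity after 1 h room-temperature incubation with LiveBLAzer B/G FRET substrate.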

[6] = qHTS assay to identify small molecule antagonists of the peroxisome proliferator-activated receptor gamma (PPARg) signaling pathway - cell viability counter screen (AID 743194); further: nearly all actives have a fitted effect of over 55% in size
Method in brief: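 Viability was measured as CellTiter-Glo luminescence in GeneBLAzer PPARg UAS-bla HEK293H cells. These cells had been exposed 17 h at 37 C to compounds together with rosiglitazone at 50 nM final, with the beta-lactamase readout taken in the same wells.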

[7] = qHTS assay for small molecule agonists of the antioxidant response element (ARE) signaling pathway (AID 743202; active means well fitted activation curve with a large enough effect in the signal ratio in the repeat runs, not every such curve was filed as active; the % refers to the signal ratio; further: potency means the concentration at half of the fitted maximal effect)
Method in brief: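 After 16 hours of compound treatment at 37 C, HepG2 cells with a stably integrated ARE-driven beta-lactamase reporter were loaded 2 hours at room temperature with LiveBLAzer B/G FRET substrate and fluorescence intensity measured.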

[8] = qHTS assay for small molecule agonists of the antioxidant response element (ARE) signaling pathway - cell viability counter screen (AID 743203; calls by dose curve; further: nearly all actives have a fitted effect of over 55% in size)
Method in brief: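 ATP content via CellTiter-Glo luminescence served as the viability measure. Cells: ARE-bla HepG2, 2,000 per well. Exposure: 16 hrs, 37C/5% CO2.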

[9] = qHTS assay for small molecule activators of the heat shock response signaling pathway - cell viability counter screen (AID 743209); further: nearly all actives have a fitted effect of over 50% in size
Method in brief: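 Compounds dissolved in DMSO were added to overnight-plated HSE-bla HeLa cells and left 5 h at 37 C. Cell viability was quantified by luminescence using CellTiter-Glo.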

[10] = qHTS assay for small molecule activators of the heat shock response signaling pathway (AID 743210; active means well fitted activation curve with a large enough effect in the signal ratio in the repeat runs, with a control signal flat, not every such curve was filed as active; the % refers to the signal ratio; further: series mostly up to about 63 µM)
Method in brief: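 Compound exposure lasted 5 h at 37 C in HeLa cells carrying a heat-shock-element-driven beta-lactamase reporter. Read-out: fluorescence intensity after 2.5 h room-temperature loading with LiveBLAzer B/G FRET substrate.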

[11] = qHTS assay to identify small molecule agonists of the peroxisome proliferator-activated receptor delta (PPARd) signaling pathway - cell viability counter screen (AID 743211); further: nearly all actives have a fitted effect of over 55% in size
Method in brief: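 Following 5 h plating at 37 C and 5% CO2, PPARd UAS-bla HEK293H cells took up test compounds for 17 h. Viability was quantified by luminescence 30 min after CellTiter-Glo addition at room temperature.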

[12] = target: Peroxisome proliferator-activated receptor delta (Homo sapiens) (UniProt Q03181); test: qHTS assay to identify small molecule agonists of the peroxisome proliferator-activated receptor delta (PPARd) signaling pathway (AID 743212; calls by dose curve)
Method in brief: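 Beta-lactamase reporter readout: a ratiometric FRET signal from the LiveBLAzer substrate after 2 h at room temperature. Compound exposure at 37 °C in PPARδ-bla HEK293H cells driven by an upstream activator sequence.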

[13] = qHTS assay to identify small molecule antagonists of the peroxisome proliferator-activated receptor delta (PPARd) signaling pathway - cell viability counter screen (AID 743213); further: nearly all actives have a fitted effect of over 50% in size
Method in brief: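 Luminescence from CellTiter-Glo, added after the bla read and incubated 30 min at room temperature, gives viability of HEK293H PPARd-bla cells exposed to compounds for 17 h at 37 C with 300 nM L165041.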

[14] = target: Peroxisome proliferator-activated receptor delta (Homo sapiens) (UniProt Q03181); test: qHTS assay to identify small molecule antagonists of the peroxisome proliferator-activated receptor delta (PPARd) signaling pathway (AID 743215; active means well fitted inhibition curve with a large enough effect in the signal ratio in the repeat runs, not every such curve was filed as active; the % refers to the signal ratio;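 further: cells stimulated with agonist L165041 at 300 nM final during compound exposure; series mostly up to about 62 µM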)
Method in brief: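 Here, a reporter line (HEK293H, beta-lactamase under a UAS) measures PPARd signaling. Compounds are tested against agonist L165041 at 300 nM final concentration over 17 h at 37 C, with fluorescence read after substrate.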

[15] = qHTS assay to identify small molecule agonists of the farnesoid-X-receptor (FXR) signaling pathway - cell viability counter screen (AID 743218); further: nearly all actives have a fitted effect of over 45% in size
Method in brief: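 Quantitative HTS counter screen measuring ATP-based viability via CellTiter-Glo luminescence in HEK 293T cells carrying a UAS-driven beta-lactamase reporter, after 16 h compound exposure at 37 C.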

[16] = qHTS assay to identify small molecule antagonists of the farnesoid-X-receptor (FXR) signaling pathway - cell viability counter screen (AID 743221; active means well fitted cell-killing curve with a large enough effect in the repeat runs, not every such curve was filed as active; further: nearly all actives have a fitted effect of over 50% in size)
Method in brief: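 Compound effects on cell number were measured as CellTiter-Glo luminescence in HEK 293T cells expressing FXR-UAS-bla, after 16 h at 37 C with 50 uM CDCA (final).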

[17] = target: Bile acid receptor (Homo sapiens) (UniProt Q96RI1); test: qHTS assay to identify small molecule antagonists of the farnesoid-X-receptor (FXR) signaling pathway (AID 743217; active means well fitted inhibition curve with a large enough effect in the signal ratio in the repeat runs, not every such curve was filed as active; the % refers to the signal ratio)
Method in brief: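 Test compounds are pin-transferred onto FXR-bla HEK 293T cells, then chenodeoxycholic acid is added at 50 uM final. After 16 h at 37 °C, LiveBLAzer B/G substrate is applied for 2 h at room temperature and fluorescence read.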

[18] = target: Bile acid receptor (Homo sapiens) (UniProt Q96RI1); test: qHTS assay to identify small molecule agonists of the farnesoid-X-receptor (FXR) signaling pathway (AID 743220; active means well fitted activation curve with a large enough effect in the signal ratio in the repeat runs, not every such curve was filed as active; the % refers to the signal ratio)
Method in brief: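 FXR-UAS-bla HEK 293T cells carrying a UAS-driven beta-lactamase reporter were plated for 5 h at 37C/5% CO2, then exposed to DMSO-dissolved Tox21 10K compounds for 16 h at 37C. A LiveBLAzer B/G FRET substrate was loaded for 2 h at room temperature before fluorescence reading.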

[19] = target: Vitamin D3 receptor (Homo sapiens) (UniProt P11473); test: qHTS assay to identify small molecule agonists of the vitamin D receptor (VDR) signaling pathway (AID 743222; calls by dose curve)
Method in brief: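 Tox21 cell reporter format: VDR-bla line, 16 h compound exposure in 5% CO2 at 37C, then fluorescence intensity after 2 h with LiveBLAzer B/G FRET substrate.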

[20] = target: Vitamin D3 receptor (Homo sapiens) (UniProt P11473); test: qHTS assay to identify small molecule antagonists of the vitamin D receptor (VDR) signaling pathway (AID 743223; active means well fitted inhibition curve with a large enough effect in the signal ratio in the repeat runs, not every such curve was filed as active; the % refers to the signal ratio)
Method in brief: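 Beta-lactamase activity in VDR-bla cells is measured by FRET substrate fluorescence (2 h, room temperature) after cells spend 16 h at 37C with test compound and 3 nM final 1alpha,25-dihydroxyvitamin D3.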

Chain of Vitamin D3 receptor (Homo sapiens) (P11473 whole entry, looked up): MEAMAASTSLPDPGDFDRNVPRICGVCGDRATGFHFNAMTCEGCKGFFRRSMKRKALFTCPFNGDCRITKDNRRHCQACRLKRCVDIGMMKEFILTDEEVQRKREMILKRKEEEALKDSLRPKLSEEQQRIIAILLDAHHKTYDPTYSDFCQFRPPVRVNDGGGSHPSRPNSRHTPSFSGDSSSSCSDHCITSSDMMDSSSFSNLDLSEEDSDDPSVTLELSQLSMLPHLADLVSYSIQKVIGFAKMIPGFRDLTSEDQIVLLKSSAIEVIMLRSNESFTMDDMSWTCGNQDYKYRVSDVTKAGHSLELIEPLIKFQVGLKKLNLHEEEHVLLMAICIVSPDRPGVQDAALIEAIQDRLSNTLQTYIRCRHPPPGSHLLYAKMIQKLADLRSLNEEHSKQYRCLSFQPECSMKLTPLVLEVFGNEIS
Chain of Bile acid receptor (Homo sapiens) (Q96RI1 whole entry, looked up): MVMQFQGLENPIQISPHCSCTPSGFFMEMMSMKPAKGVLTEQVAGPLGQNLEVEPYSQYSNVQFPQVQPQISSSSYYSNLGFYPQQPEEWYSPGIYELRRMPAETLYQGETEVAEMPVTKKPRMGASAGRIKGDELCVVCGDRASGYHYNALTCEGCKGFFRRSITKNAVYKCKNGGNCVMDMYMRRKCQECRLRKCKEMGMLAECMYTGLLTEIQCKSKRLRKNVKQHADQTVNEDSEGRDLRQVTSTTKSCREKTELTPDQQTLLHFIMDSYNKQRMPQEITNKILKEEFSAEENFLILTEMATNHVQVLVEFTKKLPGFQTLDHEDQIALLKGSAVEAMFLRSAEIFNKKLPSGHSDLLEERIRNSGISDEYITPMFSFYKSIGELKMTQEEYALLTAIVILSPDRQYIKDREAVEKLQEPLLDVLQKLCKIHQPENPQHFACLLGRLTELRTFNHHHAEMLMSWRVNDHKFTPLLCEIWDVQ
Chain of Peroxisome proliferator-activated receptor gamma (Homo sapiens) (P37231 whole entry, looked up): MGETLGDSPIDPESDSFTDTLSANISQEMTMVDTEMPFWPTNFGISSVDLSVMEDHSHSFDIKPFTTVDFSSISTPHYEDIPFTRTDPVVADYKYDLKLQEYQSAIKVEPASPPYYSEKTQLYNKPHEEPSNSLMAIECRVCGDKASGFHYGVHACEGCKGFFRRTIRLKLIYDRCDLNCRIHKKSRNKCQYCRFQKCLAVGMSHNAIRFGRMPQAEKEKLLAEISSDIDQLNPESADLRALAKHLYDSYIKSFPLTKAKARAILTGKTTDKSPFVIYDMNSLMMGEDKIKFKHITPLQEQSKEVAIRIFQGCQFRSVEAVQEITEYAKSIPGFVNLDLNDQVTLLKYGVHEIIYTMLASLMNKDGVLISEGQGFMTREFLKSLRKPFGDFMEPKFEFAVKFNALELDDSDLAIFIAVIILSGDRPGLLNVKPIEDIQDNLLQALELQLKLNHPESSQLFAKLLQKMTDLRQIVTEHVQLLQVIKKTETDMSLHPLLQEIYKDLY
Chain of Peroxisome proliferator-activated receptor delta (Homo sapiens) (Q03181 whole entry, looked up): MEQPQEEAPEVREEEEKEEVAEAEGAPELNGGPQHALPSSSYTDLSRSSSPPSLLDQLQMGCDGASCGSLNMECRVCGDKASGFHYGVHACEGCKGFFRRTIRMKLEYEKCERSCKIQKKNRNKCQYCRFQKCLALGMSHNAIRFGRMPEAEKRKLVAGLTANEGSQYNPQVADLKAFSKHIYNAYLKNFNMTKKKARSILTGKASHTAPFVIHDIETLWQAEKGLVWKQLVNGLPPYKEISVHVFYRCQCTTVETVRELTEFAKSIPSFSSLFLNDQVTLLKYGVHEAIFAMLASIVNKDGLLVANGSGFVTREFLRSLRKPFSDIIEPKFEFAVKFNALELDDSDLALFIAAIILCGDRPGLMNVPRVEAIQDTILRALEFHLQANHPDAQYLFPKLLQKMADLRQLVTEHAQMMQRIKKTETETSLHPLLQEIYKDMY
Chain of Aryl hydrocarbon receptor (Homo sapiens) (P35869 whole entry, looked up): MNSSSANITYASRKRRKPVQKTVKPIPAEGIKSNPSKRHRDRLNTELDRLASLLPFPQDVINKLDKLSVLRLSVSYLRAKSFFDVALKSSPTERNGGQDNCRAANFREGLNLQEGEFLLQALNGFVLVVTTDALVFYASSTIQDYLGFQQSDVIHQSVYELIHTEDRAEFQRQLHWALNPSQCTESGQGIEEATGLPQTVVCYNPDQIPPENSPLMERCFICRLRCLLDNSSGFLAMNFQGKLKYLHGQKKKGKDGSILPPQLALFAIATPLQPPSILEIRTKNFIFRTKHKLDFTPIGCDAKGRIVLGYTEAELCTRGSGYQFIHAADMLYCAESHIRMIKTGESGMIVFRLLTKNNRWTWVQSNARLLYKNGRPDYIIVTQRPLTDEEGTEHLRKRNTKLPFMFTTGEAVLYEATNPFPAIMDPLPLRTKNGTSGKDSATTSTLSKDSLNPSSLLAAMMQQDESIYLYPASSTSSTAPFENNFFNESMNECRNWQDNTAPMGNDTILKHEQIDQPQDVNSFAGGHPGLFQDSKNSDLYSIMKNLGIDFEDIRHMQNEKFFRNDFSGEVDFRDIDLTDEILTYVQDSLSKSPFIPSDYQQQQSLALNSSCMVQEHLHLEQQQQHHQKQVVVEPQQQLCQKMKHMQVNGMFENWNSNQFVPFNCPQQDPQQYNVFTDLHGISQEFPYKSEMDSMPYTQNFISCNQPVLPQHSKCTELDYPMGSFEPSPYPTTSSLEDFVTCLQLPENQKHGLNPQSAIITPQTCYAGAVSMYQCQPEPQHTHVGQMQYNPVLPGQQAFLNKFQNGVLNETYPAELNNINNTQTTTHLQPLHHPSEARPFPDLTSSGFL

Row | Compound | Potency [1] | Potency [2] | Potency [3] | Potency [4] | Potency [5] | Potency [6] | Potency [7] | Potency [8] | outcome [9] | outcome [10] | Potency [11] | outcome [12] | Potency [13] | outcome [14] | Potency [15] | outcome [16] | Potency [17] | outcome [18] | outcome [19] | Potency [20]
1 | NC(N)=NC(N)=NCCc1ccccc1 | inactive | inactive | inactive | inactive | inactive | inactive | 6.08 µM (active) and 6.68 µM (active) | inactive | inactive | inactive | inactive | inactive | inactive | inactive | inactive | inactive |  |  |  | 
2 | CCN1CCCC1=O | inactive | inactive | inactive | inactive | inactive | inactive | inactive | inactive | inactive | inactive | inactive |  | inactive |  | inactive | inactive | inactive | inactive | inactive | inactive
3 | CC1(C)O[C@@H]2[C@@H](CO[C@@]3(COS(N)(=O)=O)OC(C)(C)O[C@@H]23)O1 | inactive | inactive | inactive | inactive | inactive | inactive | inactive | inactive | inactive | inactive | inactive |  | inactive |  | inactive | inactive |  |  | inactive | inactive
4 | COc1cc2c(c(OC)c1OC)-c1ccc(OC)c(=O)cc1[C@@H](NC(C)=O)CC2 | inactive | inactive | inactive | inactive | inactive | inactive |  | inactive | inactive | inactive | inactive |  | inactive |  | inactive | inactive |  | inactive | inactive | 
5 | CCCCNC(=O)NS(=O)(=O)c1ccc(N)cc1 | inactive | inactive | inactive | inactive | inactive | inactive | inactive | inactive | inactive | inactive | inactive | inactive | inactive | inactive | inactive | inactive |  |  | inactive | inactive
6 | OC[C@@H](O)[C@@H](O)[C@H](O)[C@H](O)CO | inactive | inactive | inactive | inactive | inactive | inactive | inactive | inactive | inactive | inactive | inactive |  | inactive |  | inactive | inactive |  |  | inactive | inactive
7 | CC(=O)OC/C=C(C)/C=C/C=C(C)/C=C/C1=C(C)CCCC1(C)C | inactive and 66.9 µM (active) and 61.1 µM (active) | inactive | inactive | inactive | inactive | inactive | 59.6 µM (active) | inactive | inactive |  |  | inactive | inactive | inactive | inactive | inactive |  |  | inactive | inactive
8 | C1CNCCN1 | inactive | inactive | inactive | inactive | inactive | inactive | inactive | inactive | inactive | inactive | inactive |  | inactive |  | inactive | inactive |  |  | inactive | inactive
